Results on 40 compounds are retold here after PubChem BioAssay (Tox21).

Values joined by “and” are separate entries in the source; they are usually repeats but may differ in a detail not shown here. Equal values may be shown once. Records with an inconclusive call do not appear. A call without a number means that no potency is given here. Some compounds were tested as several samples or in several runs, with calls that do not always agree. Active and inactive are the calls of the source. Calls follow the shape of the dose curve; as a rule, active = well fitted cell-killing curve with a large enough effect in the repeat runs; inconclusive = weak or mixed curves, or effect the other way; inactive = flat fitted curve, though single readings scatter.
Potency is read from the fitted curve at half-maximal effect.

A short description of the test: qHTS assay to identify small molecule agonists of the estrogen receptor beta (ER-beta) signaling pathway - cell viability counter screen (AID 1259380). Also: nearly all actives have a fitted effect of over 30% in size. The conditions noted are these: ER-beta-bla HEK293T viability, CellTiter-Glo luminescence, 16 h; series mostly up to 92.4 µM; activity change, negative = cytotoxicity: at the top concentration. From the text:
National Center for Advancing Translational Sciences [NCATS]
NIH Chemical Genomics Center [NCGC]
U.S. Environmental Protection Agency [EPA]
National Institutes of Environmental Health Sciences [NIEHS]
National Toxicology Program [NTP]
U.S. Food and Drug Administration [FDA]
Estrogen receptor (ER), a nuclear hormone receptor, plays an important role in development, metabolic homeostasis and reproduction. Two subtypes of ER, ER-alpha and ER-beta, have similar expression patterns with some uniqueness in both types. Endocrine disrupting chemicals (EDCs) and their interactions with steroid hormone receptors like ER causes disruption of normal endocrine function. To identify the compounds that activate ER signaling, an ER beta-UAS-bla GripTite cell line (Life Technologies, Madison, WI, USA) containing a beta-lactamase reporter gene under the control of an UAS response element was used to screen Tox21 10K compound library. The cytotoxicity of the Tox21 compound library against the ER-beta-bla cell line was tested in parallel by measuring the cell viability using CellTiter-Glo assay in the same wells.
Tox21 Assay Protocol Summary:
ER-beta-UAS-bla HEK293T cells were dispensed at 2,000 cells/5 uL of assay medium containing 2% charcoal stripped FBS per well into black wall/clear-bottom 1536-well plates using a Multidrop Combi (ThermoFisher Scientific, Waltham, MA) dispenser. After the assay plates were incubated at a 37C and 5% CO2 for 6 hr, 23 nL of compounds dissolved in DMSO, positive controls or DMSO only was transferred to the assay plate by a Pintool station (Kalypsys, San Diego, CA). The plates were incubated at 37C and 5% CO2 for 16 hr. Then 1 uL of LiveBLAzerTM B/G FRET substrate was added using a BioRAPTR FRD (Flying Reagent Dispenser, Aurora Discovery, San Diego, CA) and then the plates were incubated at room temperature for 2 hours, and fluorescence intensity was measured by an Envision plate reader (PerkinElmer, Shelton, CT). For cell viability readout that measures cytotoxicity, 4 uL/well of CellTiter-Glo reagent was added into the assay plates using a FRD. After 30 min incubation at room temperature, the luminescence intensity in the plates was measured using a ViewLux (PerkinElmer) plate reader.
Take `COC(=O)c1ccc(O)cc1`: the Potency entry was “inactive”. In the case of `NC(=O)NO`, the “activity change, negative = cytotoxicity” value was -1.27% [at 42.5 µM] (inactive).

In the case of `NC(=O)N/N=C/c1ccc([N+](=O)[O-])o1`, the Potency entry is “inactive”. The same measure, in the same setting: next, `CN(C)Cc1cc(CN(C)C)c(O)c(CN(C)C)c1`: “inactive”. The same measure, in the same setting: next, `C=C(C)OC(C)=O`: “inactive”; `CCCCOCCOCCSC#N`: “inactive”. Still for that read-out and setting: next, `CC1=C(/C=C/C(C)=C/C=C/C(C)=C/C(=O)O)C(C)(C)CCC1`: 19.4 µM (active) and 21.7 µM (active) and 15 µM (active).

For `NC(N)=NC(N)=NCCc1ccccc1`, the Potency entry is “inactive”. `CC(=O)OC/C=C(C)/C=C/C=C(C)/C=C/C1=C(C)CCCC1(C)C`: the “activity change, negative = cytotoxicity” value was -1.84% [at 42.5 µM] (inactive). Turning to `CO[C@H]1C=CO[C@@]2(C)Oc3c(C)c(O)c4c(O)c(c(/C=N/N5CCN(C)CC5)c(O)c4c3C2=O)NC(=O)/C(C)=C\C=C[C@H](C)[C@H](O)[C@@H](C)[C@@H](O)[C@@H](C)[C@H](OC(C)=O)[C@@H]1C`, the Potency entry is “inactive”. On the same count and under the same terms, next, `CCN(CC)CCOC(=O)c1ccc(N)cc1`: “inactive”. The same measure, in the same setting: next, `COCCOCCOC`: “inactive”; `COc1cc2c(c(OC)c1OC)-c1ccc(OC)c(=O)cc1[C@@H](NC(C)=O)CC2`: 27 µM (active) and inactive.

Regarding `C=CCOC(=O)CC(C)C`, the Potency entry is “inactive”. On to `Cc1c(N(C)C)c(=O)n(-c2ccccc2)n1C`, for which the Potency entry was “inactive”. Same read-out and setting: then `Cc1ccc(O)c(-n2nc3ccccc3n2)c1`, with “inactive”. Take `NC(=O)c1ccc([N+](=O)[O-])cc1Cl`: the Potency result is “inactive”. Same read-out and setting: then `CC(O)COc1ccccc1` (stereo not given), with “inactive”.

In the case of `CCOC(=O)C(C)(C)Oc1ccc(Cl)cc1`, the Potency entry was “inactive”. In the case of `C#C[C@]1(O)CC[C@H]2[C@@H]3CCc4cc(O)ccc4[C@H]3CC[C@@]21C`, the Potency is 60.7 µM (active) and 48.6 µM (active). `C#C[C@]1(O)CC[C@H]2[C@@H]3CCC4=CC(=O)CC[C@@H]4[C@H]3CC[C@@]21CC`: the Potency entry is “inactive”. The same measure, in the same setting: then `C[C@]12C[C@H](O)[C@H]3[C@@H](CCC4=CC(=O)CC[C@@]43C)[C@@H]1CC[C@@H]2C(=O)CO`, with “inactive”; and `C/C=C/c1ccc(O)c(OC)c1`, with “inactive”; and `Cc1c(N(C)CS(=O)(=O)O)c(=O)n(-c2ccccc2)n1C`, with “inactive”.

Consider `CCN1CCCC1=O`, for which the Potency entry is “inactive”. Still for that read-out and setting: then `Oc1cccc(O)c1`, with “inactive”; and `CC(=O)Oc1ccccc1C(=O)O`, with “inactive”. Regarding `O=[N+]([O-])c1ccc(O)cc1`, the Potency result was “inactive”. The same measure, in the same setting: next, `O=c1c(-c2ccc(O)cc2)coc2cc(O)cc(O)c12`: 13.7 µM (active); `COc1ccccc1O`: “inactive”.

For `CC(=O)/C=C/C1=C(C)CCCC1(C)C`, the Potency result was “inactive”. As to `c1ccc2[nH]c(-c3cscn3)nc2c1`, the Potency entry is “inactive”.

`CCCCNC(=O)NS(=O)(=O)c1ccc(N)cc1`: the Potency result was “inactive”. On the same count and under the same terms, then `CCc1cc(C(N)=S)ccn1`, with “inactive”; and `COC1=CC(=O)C[C@@H](C)[C@]12Oc1c(Cl)c(OC)cc(OC)c1C2=O`, with “inactive”; and `O=C(O)CCCCC1CCSS1` (stereo not given), with “inactive”. As to `CC(C)Cc1ccc(C(C)C(=O)O)cc1` (stereo not given), the Potency result is “inactive”. The same measure, in the same setting: then `COc1ccc(C(=O)c2ccccc2)c(O)c1`, with “inactive”; and `CC(=O)c1ccc(S(=O)(=O)NC(=O)NC2CCCCC2)cc1`, with “inactive”. Regarding `C[C@]12CC[C@@H]3c4ccc(O)cc4CC[C@H]3[C@@H]1CCC2=O`, the “activity change, negative = cytotoxicity” value is -9.87% [at 42.5 µM] (inactive).
